From PubChem BioAssay
This is a sample that favours compounds with a hit; in the whole collection about 1.8% have one here.
RGS4 inhibitor = inhibitors of human regulator of G protein signaling 4; Potency, µM (doses to about 114 µM), hits mostly inhibitors; actives 0.039% (n = 390,000); P49798; Transcreener GDP fluorescence polarization, RGS4-accelerated GTP hydrolysis; also: nearly all actives have a fitted effect of over 75% in size
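MLSMR compounds (23 nl, pin-transferred) preincubated 10 min at room temperature with a 500nM (2x) first reagent, then RGS4 at 900nM (2x) plus Transcreener GDP mix added; fluorescence polarization (620/688 nm) read before and after 90 min at 30 °C.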
PTHR1 agonist = agonists of human PTHR1 parathyroid hormone receptor. Q03431. HEK293 GP2 PTHR1 cells, GloSensor cAMP luminescence, 1 h. Potency, µM (highest dose often 115 µM), most hits filed as activators. actives 0.075% (n = 410,000). AID 743266; also: nearly all actives have a fitted effect of over 55% in size
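HEK-293-derived GP2 cells expressing PTHR1 and a GloSensor cAMP reporter, 3,000/well, plated overnight, given luciferin plus IBMX (each 0.5 mM as added) for 1 h at 37 °C, then compound for 1 h at 37 °C. Luminescence was read after 15 min at room temperature.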
GLP1R cytotox = cytotoxicity counter-screen for GLP-1 receptor inverse agonists | Potency, µM (series often up to 38.3 µM), usual class: inhibitors | actives 0.13% (n = 410,000) | HEK293 cAMP-luciferase reporter cells, luminescence, 24 h;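 also: loss of luciferase light is scored as toxicity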
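MLSMR compounds, 24 hr on cells at 37 deg C/5% CO2; luminescence after luciferase reagent (12 min RT). Inhibition counted as the undesired cytotoxic outcome.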
GLP1R ag = GLP-1 receptor (human) agonism | P43220 | HEK293 GLP-1R CRE-luciferase, luminescence, 4-6 h; cells express a hypersensitive GLP-1R form | Potency, µM (highest dose often 45.6 µM), hits mostly activators | actives 0.007% (n = 380,000) | AID 624172
KAT2A inh = blocks human GCN5L2 histone acetyltransferase | Q92830 | GCN5L2 HAT assay, ThioGlo1 CoA-SH fluorescence | Potency, µM (series often up to 58.9 µM), usual class: inhibitors | actives 0.21% (n = 390,000) | AID 504327
Target sequence (Q92830 whole entry, looked up): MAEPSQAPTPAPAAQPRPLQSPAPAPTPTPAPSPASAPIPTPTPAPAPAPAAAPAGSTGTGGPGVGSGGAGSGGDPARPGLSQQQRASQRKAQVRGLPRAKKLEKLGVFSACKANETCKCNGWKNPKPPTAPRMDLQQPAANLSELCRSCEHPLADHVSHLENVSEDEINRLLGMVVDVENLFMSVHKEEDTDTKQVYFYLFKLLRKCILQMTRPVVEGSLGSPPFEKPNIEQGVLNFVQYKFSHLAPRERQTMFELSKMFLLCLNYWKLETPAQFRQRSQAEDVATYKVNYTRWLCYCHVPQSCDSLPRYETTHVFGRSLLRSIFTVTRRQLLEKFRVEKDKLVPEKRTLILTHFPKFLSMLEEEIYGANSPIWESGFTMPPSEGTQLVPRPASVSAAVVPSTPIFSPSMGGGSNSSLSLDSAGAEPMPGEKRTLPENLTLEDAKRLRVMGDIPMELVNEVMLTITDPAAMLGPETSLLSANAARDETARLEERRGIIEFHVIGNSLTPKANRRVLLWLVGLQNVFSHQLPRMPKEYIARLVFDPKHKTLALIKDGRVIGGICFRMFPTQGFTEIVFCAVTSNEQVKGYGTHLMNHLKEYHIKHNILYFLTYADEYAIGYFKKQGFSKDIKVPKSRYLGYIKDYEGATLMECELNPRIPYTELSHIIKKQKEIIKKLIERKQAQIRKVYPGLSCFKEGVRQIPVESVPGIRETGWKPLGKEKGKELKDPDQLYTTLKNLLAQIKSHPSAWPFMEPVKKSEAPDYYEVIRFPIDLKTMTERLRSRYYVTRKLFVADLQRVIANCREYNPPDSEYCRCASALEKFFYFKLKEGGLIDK
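Fluorescence readout, Ex340nm/Em540nm: ThioGlo1 (50uM final) reacts with free CoA thiol released as 20nM GCN5L2 acetylates H3(1-25) peptide (75uM) using acetyl-CoA (70uM). Compound and enzyme sat 15 min beforehand; 20 min room-temperature reaction.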
GLP-1R inv ag = acts as inverse agonist at human GLP-1 receptor. P43220. HEK293 GLP-1R CRE-luciferase, luminescence, 24 h; GLP-1R form is constitutively active. Potency, µM (highest dose often 38.3 µM), most hits filed as inhibitors. actives 1.6% (n = 410,000). AID 624417; also: nearly all actives have a fitted effect of over 55% in size
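Stable HEK293 clone (constitutively active GLP-1R + cAMP-response luciferase); 200 cells/uL plated, 12 h pre-culture, compound 24 hr, 37 deg C/5% CO2; detection reagent 12 min RT; luminescence.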
Large screens that a line does not name were inactive; ! = a repeat was not active. Calls follow the shape of the dose curve; as a rule, active = well fitted curve in the direction sought with a large enough effect; inconclusive = small, poorly fitted or top-dose-only effect, or another doubt; inactive = no such curve, though single readings can be large; an effect the other way counts as inactive or inconclusive.

O=C1CSC(=Nc2ccccc2)N1Cc1ccccc1	GLP-1R inv ag inconclusive
CC1=CC(=O)C2=C(C)CC[C@H]3[C@H](C)C(=O)O[C@@H]3C12 (stereo not given in full)	none (no result: RGS4 inhibitor, PTHR1 agonist, GLP1R cytotox, GLP1R ag, GLP-1R inv ag)
CC(C)(C)[C@@H]1CCC(=O)N(CC[C@H](Sc2ccccc2)c2ccccc2)CC1	GLP1R cytotox inconclusive, GLP-1R inv ag 4.5µM
CC(C)c1ccc(Nc2cc(C(=O)NCCc3ccccc3)c3ccccc3n2)cc1	none
NC(=O)C1(N2CCCCC2)CCN(C(=O)Nc2ccc(F)cc2)CC1	none (no result: GLP1R ag)
O=C(CC(=O)OCc1ccccc1)OCc1ccccc1	none (no result: KAT2A inh)
Cc1ccc2c(c1)COc1c3ccc(C(=O)N[C@@H](CO)C(C)C)cc3nn1-2	none
COc1ccc(C2/C=C\CN(C(=O)c3ccc(C)cc3)C(C)C(=O)N2Cc2ccc(F)cc2)cc1 (stereo not given)	none (no result: PTHR1 agonist, GLP1R cytotox, GLP1R ag, KAT2A inh, GLP-1R inv ag)
COc1ccc(C(=O)N/N=C/c2sc3ccccc3c2O)cc1	GLP1R cytotox inconclusive, GLP-1R inv ag 1.58µM
NC(=S)NN=C1c2ccccc2-c2ccccc21	GLP1R cytotox 1.4µM, GLP-1R inv ag inconclusive
Cc1ccc(C(=O)NCC2CCCN2S(=O)(=O)c2ccc(C)cc2)cc1 (stereo not given)	GLP-1R inv ag inconclusive
CC[C@]12c3[nH]c4ccc(Cl)cc4c3CCN1C(=O)[C@@H](CC(=O)NCc1cccc(C(F)(F)F)c1)C[C@@H]2C(=O)N1CCN(C(=O)c2ccco2)CC1	GLP1R cytotox inconclusive, GLP-1R inv ag 10µM
CC(C)CC(=O)NC(NC(=S)Nc1cccc2cccnc12)C(Cl)(Cl)Cl (stereo not given)	GLP-1R inv ag 7.94µM
N=c1c2c(ncn1Cc1ccco1)Oc1c(ccc3ccccc13)C2c1ccccc1 (stereo not given)	GLP1R cytotox inconclusive, GLP-1R inv ag 4µM
O=C(C1CCN(Cc2cc(Cl)ccc2O)CC1)N1CCN(Cc2ccccc2)CC1	GLP-1R inv ag 7.08µM
COc1ccc(NC(=O)Cn2c(=O)n(-c3ccc(CC(=O)NCC4CCCO4)cc3)c(=O)c3ccccc32)c(OC)c1 (stereo not given)	none
CCOc1cc(CNCCCN2CCOCC2)cc(Br)c1OCc1ccccc1Cl	GLP1R cytotox inconclusive, GLP-1R inv ag 4.47µM
Cc1nn(C)cc1S(=O)(=O)NCc1ccccc1Cl	none
COc1cccc(/C=N/NC(=O)C(=O)N/N=C/c2cccc(OC)c2O)c1O	none
CN1C(=O)/C(=C2/C=Cc3ccccc3N2CCCS(=O)(=O)O)SC1=S	GLP1R cytotox 8.9µM
Cc1ccc(CSc2cn(CC(=O)N3CCCCC3)c3ccccc23)cc1	GLP-1R inv ag 10µM (no result: GLP1R ag)
CC(C)(Oc1ccc(Cl)cc1)C(=O)NCC(c1ccco1)N1CCCCC1 (stereo not given)	GLP-1R inv ag 8.91µM
Cc1ccc(N2C(=O)N(CC(=O)Nc3cc(C)cc(C)c3)C(=O)C2C)cc1 (stereo not given)	GLP-1R inv ag 3.98µM
c1ccc(CN2CCN(CCOCCOc3cccc4ccccc34)CC2)cc1	GLP1R cytotox inconclusive, GLP-1R inv ag 7.94µM
O=C(C(=O)N1CCN(c2ccccc2F)CC1)c1cn(CC(=O)N2CCCC2)c2ccccc12	none (no result: RGS4 inhibitor, KAT2A inh)
CCS(=O)(=O)c1ccc(N=Nc2ccc(O)c3ncccc23)c(OC)c1	GLP1R cytotox inconclusive
CCC(C(=O)Nc1ccc(C(=O)OC)cc1)n1nc(-c2ccc(C)cc2)c2c(c1=O)CCCC2 (stereo not given)	GLP-1R inv ag 2.51µM (no result: GLP1R ag)
O=S(=O)(c1ccc(N2CCOCC2)c(Cl)c1)N1CCOCC1	none
CN(C)c1ccc(/C=C/c2ccc3c4ccccc4ccc3[n+]2-c2ccccc2)cc1	RGS4 inhibitor inconclusive, GLP1R cytotox 7.9µM, GLP-1R inv ag inconclusive
O=P(O)(O)OC[C@@H](O)CO	none (no result: RGS4 inhibitor, PTHR1 agonist, GLP1R cytotox, KAT2A inh, GLP-1R inv ag)
OCC1(Cc2ccccc2F)CCCN(CC2CCCCC2)C1 (stereo not given)	GLP-1R inv ag inconclusive
Cc1ccc(N2C(=O)N(CC(=O)Nc3ccc(F)c(F)c3)C(=O)C2C)cc1 (stereo not given)	GLP-1R inv ag inconclusive
Oc1ccc(Cl)cc1-c1cc(-c2ccco2)[nH]n1	GLP1R cytotox inconclusive, GLP-1R inv ag 10µM
COc1ccc(NC(=S)NC(=O)C2CCCCC2)cc1	none
CC(C)(C)C1COc2ccccc2N1C(=O)c1ccccc1Cl (stereo not given)	GLP-1R inv ag 8.91µM
Cc1cc(C)cc(N(CC(=O)NC2CCCCC2)C(=O)c2ccc(C)s2)c1	KAT2A inh inconclusive
CC(OC(=O)c1ccc(C(C)(C)C)cc1)C(=O)NC1CCCCC1C (stereo not given)	KAT2A inh inconclusive, GLP-1R inv ag inconclusive
O=C(NNc1cccc(Cl)c1)c1cccnc1Cl	GLP-1R inv ag 1.26µM
O=C(OCCN1C(=O)c2cccc3c(N4CCOCC4)ccc(c23)C1=O)c1ccc(Cl)cc1Cl	GLP-1R inv ag 1.3µM
Cc1c(C)n(CCCN(C)C)c2ncnc(Nc3ccccc3)c12	GLP-1R inv ag inconclusive
CN(C)CCCN(C(=O)c1ccc2c(c1)CCCC2)c1nc2cc3c(cc2s1)OCO3	GLP1R cytotox inconclusive, GLP-1R inv ag 2µM
O=C1c2cccc3c(N4CCCCC4)ccc(c23)C(=O)N1CCO	GLP1R ag inconclusive
CC(=O)/C=C1\C(=O)N(C)c2ccccc21	RGS4 inhibitor 18.9µM, KAT2A inh inconclusive (no result: PTHR1 agonist, GLP1R cytotox, GLP1R ag, GLP-1R inv ag)
CCOC(=O)C1(CCc2ccccc2)CCN(C(=O)CN2CCOC2=O)CC1	KAT2A inh inconclusive
COc1ccc(OC)c(S(=O)(=O)N2CCC(C(=O)Nc3cccc(C(F)(F)F)c3)CC2)c1	GLP1R cytotox inconclusive, GLP-1R inv ag 10µM
CCC(C)Sc1cccc(-c2nc3ccc(C)cn3c2NC2CCCCC2)c1 (stereo not given)	KAT2A inh inconclusive, GLP-1R inv ag 11.2µM
Cc1cccn2c(=O)c3cc(C(=O)NC4CCCCC4)c(=N)n(Cc4ccccc4)c3nc12	KAT2A inh 15.8µM
CC(C)Cn1c(-c2cccs2)nc2nc3ccccc3nc21	GLP-1R inv ag 3.98µM
COc1ccc(CNC(=O)c2ccc3c(c2)nc2n3CCC(C)C2)c(OC)c1 (stereo not given)	none (no result: GLP1R ag)
C=CS(=O)(=O)N(Cc1ccccc1)[C@H](CO)CC(C)C	none (no result: KAT2A inh)
O=C(Nc1ccc(NC(=O)N2CCN(c3ccccc3O)CC2)cc1)N1CCN(c2ccccc2O)CC1	GLP-1R inv ag 5µM
CCOC(=O)N1CCc2c(sc3c2c(=O)n(Cc2ccccc2)c(=O)n3Cc2cccc(C)c2)C1	GLP-1R inv ag 10µM!
N#Cc1ccc(Oc2c(Cl)cncc2Cl)cc1	none
CC(=O)Cc1nsc(NC(=O)c2cc(-c3ccccc3Cl)oc2C)n1	GLP-1R inv ag inconclusive
